TDP-43 rescue: TDP-43 toxicity inhibition in yeast; yeast TDP-43 toxicity rescue, BacTiter-Glo growth, 24 h; Potency, µM (series often up to 46.1 µM), most hits filed as activators; 45,000 tested, 0.45% active; active = well fitted activation curve with a large enough effect; note: 0% is about no effect; nearly all actives have a fitted effect of over 55% in size
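TDP-43-expressing yeast, pregrown in raffinose, seeded at OD600 0.02 in galactose medium with compound for 24 hr at 30 deg C. Growth read by BacTiter-Glo luminescence, so rescue of toxicity appears as activation.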
Active calls of the source: *. Shown is part of a subset that was picked to be rich in hits. Potency is the fitted concentration of half-maximal effect.

O=C1CC(N2CCSCC2)C(=O)N1c1ccccc1 (stereo not given) was read as TDP-43 rescue inactive.
For O=C(COC(=O)c1ccc([N+](=O)[O-])o1)NC1CCS(=O)(=O)C1 (stereo not given) the results were TDP-43 rescue inactive.
For COc1ccc(CNC(=O)c2cc3sccc3n2C)cc1 the results were TDP-43 rescue 13µM*.
For CCN1CCN(C(=O)c2ccc3c(c2)N(Cc2cc(C)ccc2C)C(=O)c2ccccc2S3(=O)=O)CC1 the results were TDP-43 rescue inactive.
O/N=C/c1ccc(OCc2ccccc2)c(Cl)c1 was read as TDP-43 rescue 10µM*.
For COc1ccc(Cl)cc1NC(=O)CSC1=NN2CCCC(=O)N=C2S1 the results were TDP-43 rescue 14µM*.
Cc1ccc(C(=O)Nc2cc3cc(Cl)ccc3oc2=O)cc1 was read as TDP-43 rescue inactive.
`O=C(Nc1cccc(Cl)c1)c1cnc2sc(N3CCCC3)nn2c1=O` gave TDP-43 rescue inactive.
For C#CCOc1c(Br)cc(/C=C2/C(=O)ON=C2C)cc1OC the results were TDP-43 rescue inactive.
Screening COc1cc(OC)cc(C(=O)OCc2ccc([N+](=O)[O-])cc2)c1 returned TDP-43 rescue inactive.
For Cc1ccc([N+](=O)[O-])cc1NC(=S)NC(=O)c1cccnc1 the results were TDP-43 rescue inactive.
For COc1ccccc1-c1c(C)nn2c(C(F)(F)F)cc(-c3ccccc3)nc12 the results were TDP-43 rescue inactive.
Cc1noc(C)c1-c1ccc(C(=O)NC2CCCCC2)c2occc12 was read as TDP-43 rescue inactive.
`COc1ccc(C(=O)c2cc([N+](=O)[O-])ccc2N2CCCC2)cc1` gave TDP-43 rescue inactive.
Cc1cc[n+](CC(=O)Nc2nc3ccccc3s2)cc1 was read as TDP-43 rescue inactive.
CC(CN1CCOCC1)OC(=O)c1ccc(Br)cc1 (stereo not given) was read as TDP-43 rescue 16µM*.
For COc1ccc(Br)c2c1-c1nc(NC(=O)c3ccccc3SC)sc1C2 the results were TDP-43 rescue inactive.
For NC(=O)N/N=C/c1coc2ccc3ccccc3c2c1=O the results were TDP-43 rescue inactive.
Screening CN(C)C(CNc1ncnc2sccc12)c1ccccc1 (stereo not given) returned TDP-43 rescue inactive.
`COc1ccc(C)cc1NC(=O)Cn1c(=O)cc(C)c2c(C)nn(C)c21` gave TDP-43 rescue inactive.
For COc1cc(/C=C/C(=O)O)ccc1OCc1ccc([N+](=O)[O-])cc1 the results were TDP-43 rescue inactive.
For O=C(Nc1ccc(C(=O)O)cc1)/C(=C/c1ccc2c(c1)OCO2)NC(=O)c1cccc(Br)c1 the results were TDP-43 rescue inactive.
Screening CCOc1cc(/C=C2/C(=O)ON=C2C)ccc1OCc1ccccc1 returned TDP-43 rescue inactive.
Screening COc1ccc(OC)c(NC(=O)CSC2=NN3CCCC(=O)N=C3S2)c1 returned TDP-43 rescue inactive.
Screening COc1ccc(NC(=O)CN2C(=O)C(c3ccccc3)=NC23CCC(C)CC3)cc1Cl (stereo not given) returned TDP-43 rescue inactive.
Screening CC1CN(C(=O)N2c3ccccc3Sc3ccccc32)CC(C)O1 (stereo not given) returned TDP-43 rescue 13µM*.
For Fc1ccccc1-n1ncc2c1ncn1nc(Cc3ccccc3)nc21 the results were TDP-43 rescue 11µM*.
Screening COc1ccccc1/C=C/c1nc(C#N)c(NCc2ccccc2)o1 returned TDP-43 rescue inactive.
Cc1ccc(C)c(CN2C(=O)c3ccccc3S(=O)(=O)c3ccc(C(=O)N4CCN(c5ccccc5F)CC4)cc32)c1 was read as TDP-43 rescue inactive.

Screening results from PubChem BioAssay.
